# Source: PubChem BioAssay AID743279 (National Center for Advancing Translational Sciences (NCATS), 2014)
# The campaign covered roughly 360,000 compounds. About 17,000 (4.7%) were called active. About 5% were inconclusive and are not listed. The sample holds actives, similar compounds and a random draw of the others, so the mix is not that of the screen. No stated cut-off is given here; in the data, active means activity change below about -50%; inconclusive means mostly about -30% to -49%; inactive means weaker than that.
# Test: qHTS for Inhibitors of Inflammasome Signaling: IL-1-beta AlphaLISA Primary Screen
# Details: THP-1 LPS/ATP IL-1B secretion, 16 h; at 57.5 µM, hits give low values
# In short: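 THP-1 cells pretreated 1 hr with compounds (up to 57.5 uM final), then stimulated with LPS (250 ng/mL final) plus ATP (1.25 mM final); secreted IL-1B measured by AlphaLISA after 16 hr, decreased signal indicating inhibition.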
# On the % scale 0 is the no-effect control and ±100 the full control effect.
row,SMILES,activity change
1,Cc1c(C(=O)NCc2ccc(C#N)cc2)sc(=O)n1Cc1ccc(C(=O)N(C)C)cc1,-7.66% (inactive)
2,Cc1cccc(C)c1NC(=O)C(c1cccc2ccccc12)n1c(=O)c(-c2ccco2)nc2ccccc21 (stereo not drawn),7.42% (inactive)
3,CCN(CC)CCOc1ccc2c(c1)C(=NNC(=O)c1ccccn1)c1cc(OCCN(CC)CC)ccc1-2,-56.2% (active)
4,COc1ccc(C(C(=O)Nc2c(C)cccc2C)N2CCN(c3ccc(C)cc3)CC2)cc1 (stereo not drawn),-9.64% (inactive)
5,CCn1ccnc1CN(C)C(=O)c1cc(COc2ccc(Cl)cc2OC)on1,-11% (inactive)
6,CSCCC(NC(=O)c1ccc(Cl)cc1Cl)C(=O)NNC(=O)c1csc(N2CCOCC2)n1 (stereo not drawn),-2.31% (inactive)
7,COc1ccc(OC)c(C(=O)c2ccc(Cl)cc2)c1,1.55% (inactive)
8,COc1cc(C(=O)N2CCN(C)CC2)cc(OC)c1OC,42.7% (inactive)
9,CCOc1ccc(NC(=O)CN(C)C(=O)c2c(C)noc2C)cc1OCC,2.67% (inactive)
10,CCOc1ccc(C(=O)Nc2ccncc2)cc1,-73.6% (active)
11,CC1(C(=O)NS(=O)(=O)c2cccc(F)c2)CCN1C(=O)c1cccc2ccccc12 (stereo not drawn),21.3% (inactive)
12,COc1cc(C(=O)NCc2nnc(SCC(=O)c3ccc(Cl)cc3)o2)cc(OC)c1OC,9.13% (inactive)
13,CCOC(=O)CC1C(=O)NCCN1c1nc2c(C)cccn2c(=O)c1/C=C1\SC(=S)N(C(C)CC)C1=O (stereo not drawn),-79.5% (active)
14,COc1cccc(NC(=O)CCc2nnc3ccc(N4CCC(C)CC4)nn23)c1,-6.48% (inactive)
15,O=C(c1cnc(Cl)c(Cl)c1)N1CCN(S(=O)(=O)c2ccc(F)cc2)CC1,-12.3% (inactive)
16,OC[C@H]1O[C@@H](c2nc(-c3nc(-c4ccc(F)cc4)no3)cs2)[C@H](O)[C@@H](O)[C@H]1O,2.39% (inactive)
17,CCOC(=O)[C@]12CCCC=C1N(Cc1cccc3ccccc13)C(=O)[C@H](CC(=O)NCC13CC4CC(CC(C4)C1)C3)C2,-26.5% (inactive)
18,COc1ccccc1C(=O)NC(=S)Nc1ccc(N2CCOCC2)cc1,-16.4% (inactive)
19,O=C(Nc1ccc(F)cc1)c1ccc(S(=O)(=O)NCc2cccnc2)cc1,-4.04% (inactive)
20,CC1=C(C(=O)N2CCOCC2)CC(CC(=O)NCc2cccc3ccccc23)C(=O)N1CCC1=CCCCC1 (stereo not drawn),-8.18% (inactive)

row,SMILES,activity change
1,C=C1C(=O)OC2C1CCC(C)=CCCC1(C)OC21 (stereo not drawn),-113% (active)
2,COc1ccc(N)cc1NC(=O)CN1CCOCC1,3.53% (inactive)
3,COc1ccc(C(=O)OCC(=O)NCCCc2ccccc2)cc1OC,19% (inactive)
4,COc1ccc(Oc2c(Cl)cnn(-c3ccccc3)c2=O)cc1,-118% (active)
5,O=C(Nc1ccccc1)OCc1cn(-c2ccc(Cl)cc2)nn1,33.8% (inactive)
6,COc1cc(C(=O)NNC(=O)CN2C(=O)NC3(CCCC3)C2=O)cc(OC)c1OC,-7.47% (inactive)
7,CC(C)Sc1nc(N)nc2c1ncn2C1OC(CO)C(O)C1O (stereo not drawn),16% (inactive)
8,CCCCCCN1C[C@H](O)[C@@H](n2cc(C3CC3)nn2)C[C@@H]1c1ccc(Cl)cc1,82% (inactive)
9,CNC(=O)/C(C#N)=C/c1c(F)cccc1Cl,-84.3% (active)
10,CCOc1ccc(NC(=O)c2nc(SCC)ncc2Cl)cc1,-0.255% (inactive)
11,N#CC1=C(N)OC2=C(C(=O)CCC2)C1C1CC=CCC1 (stereo not drawn),0.456% (inactive)
12,Cc1ccc(C)c(C(O)c2ncc(-c3cccc4ccccc34)[nH]2)c1 (stereo not drawn),4.1% (inactive)
13,N#Cc1c(-c2ccc(F)cc2)nc(-c2ccccc2)[nH]c1=O,8.84% (inactive)
14,Cc1ccc2c(c1)C1CN(C)CCC1N2C(=S)Nc1ccc(OC(F)F)cc1 (stereo not drawn),-62.4% (active)
15,Nc1nc2ncccn2c1-c1ccccc1,18.6% (inactive)
16,COc1ccc(-c2ccc3c(c2)C2CC3CCN2CCC#N)cc1 (stereo not drawn),12.2% (inactive)
17,O=C1CCN(CCc2ccccc2)CCN1CCOc1ccccc1,23.9% (inactive)
18,COc1ccc(OC)c(-n2cc3c(=O)n(C)c(=O)n(C)c3c2)c1,33% (inactive)
19,Cc1nn(-c2ncccn2)c2c1C(=O)CC(C)(C)C2Br (stereo not drawn),-64.8% (active)
20,C/C(=N\Nc1ccc(Cl)nn1)c1ccccc1O,-63.2% (active)

row,SMILES,activity change
1,COc1ccc(C2=Nc3ccccc3NC(=O)C2N(C(=O)c2cc3ccccc3[nH]2)c2ccccc2)cc1 (stereo not drawn),16.6% (inactive)
2,CCCc1cc(-c2nc(-c3ccc(C)cc3)cs2)ccn1,19.6% (inactive)
3,O=C(CCNS(=O)(=O)c1ccc(Br)cc1)NCC1CCCO1 (stereo not drawn),-2.41% (inactive)
4,CC(C)NC(=O)c1ccccc1S(=O)c1ccccc1C#N (stereo not drawn),-0.788% (inactive)
5,COc1ccc(C(=O)OCC(=O)Nc2cc(C)on2)cc1F,10.7% (inactive)
6,O=C(CCN1C(=O)c2ccccc2C1=O)NCCN1CCOCC1,-5.01% (inactive)
7,N#C/C=C\Oc1ccc(Cl)cc1N,-9.78% (inactive)
8,CCOC(=O)CNC(=O)CSc1ncccc1-c1nc2ccccc2[nH]1,16.2% (inactive)
9,CN(c1ccccc1)c1nc(N)c([N+](=O)[O-])c(NCc2ccco2)n1,-23.7% (inactive)
10,CCOC(=O)C1(CCOc2ccccc2)CCN(Cc2cc(OC)cc(OC)c2)CC1,-89.9% (active)
11,c1ccc(C2c3[nH]c4ccccc4c3CCN2Cc2cccn2-c2cccnc2)nc1 (stereo not drawn),47.2% (inactive)
12,Cc1ccccc1-c1ccc2c(c1)O[C@@H](CN(C)Cc1ccc(C(=O)O)cc1)[C@@H](C)CN([C@H](C)CO)S2(=O)=O,20.6% (inactive)
13,O=C(/C=C/c1ccc(Cl)cc1)N1CCN(c2ccccc2[N+](=O)[O-])CC1,-78.3% (active)
14,COc1ccc(NC(=S)NCC2CCN(c3ccc(OC)cc3)C2)cc1 (stereo not drawn),-82.6% (active)
15,Cc1[nH]c2ccccc2c1/C=N/NC(=O)CNC(=O)c1ccc2c(c1)OCO2,0% (inactive)
16,CCc1cccc(C)c1NC(=O)COC(=O)CNC(=O)c1cccs1,16.5% (inactive)
17,CCc1nc2c(OCc3ccc(C(=O)OC)cc3)cccn2c1N(C)C(=O)C(C)C,-12% (inactive)
18,O=C1CC(c2ccccc2)C(=O)N2C(=O)CC(c3ccccc3)C(=O)N12 (stereo not drawn),-11.1% (inactive)
